High-throughput results as filed in PubChem.
This is a sample that favours compounds with a hit; in the whole collection about 7.3% have one here.
KinaseGlo FLuc – counter-screen: inhibitors of Kinase-Glo firefly luciferase. Kinase-Glo luciferase, ATP luminescence, 8 min. Potency, µM (titrated, usually from 38.3 µM), for the others: at the top dose activity change, negative = inhibition, actives largely listed as inhibitors. 200,000 compounds, 0.28% hits. AID 1379; also: % is scaled to controls: 0 for no effect and ±100 for the full control effect; nearly all actives have a fitted effect of over 60% in size
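Light output from Kinase-Glo luciferase with luciferin and 10 uM ATP in 50 mM imidazole pH 7.2, KCl, MgCl2, Tween 20, BSA; compound pin-delivered, 8-min ambient incubation, then luminescence read.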
SMN2 splice up – enhancers of SMN2 splice variant expression; 210,000 compounds, 2.8% hits; Potency, µM (titrated, usually from 46.1 µM), inactives show at the top dose activity change, positive = activation, hits mostly activators; AID 1458; HEK293 SMN2-luciferase splicing reporter, luminescence, 30-36 h; also: % of control where 0% means no effect; nearly all actives have a fitted effect of over 55% in size
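HEK293 cells carry an SMN2 […]–luciferase reporter in which exon 7 inclusion puts luciferase in frame. Cells were plated 10-12 h before compound addition, then incubated 30-36 h at 37C. ONE-Glo luminescence was read; sodium butyrate at 4.5 mM final served as control.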
NPC1 prom act – NPC1 promoter activation; AID 485313; 320,000 compounds, 2.4% hits; Potency, µM (top dose mostly 9.22 µM), inactives show top-dose activation, actives largely listed as activators; Huh7 NPC1 promoter luciferase reporter, 24 h; also: % of control where 0% means no effect; nearly all actives have a fitted effect of over 60% in size
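Luminescence read-out of NPC1 promoter-driven luciferase in stably transfected Huh7 cells; compounds delivered in DMSO and left 24 h at 37C, 5% CO2, qHTS titration format.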
ELG1 genotoxic – genotoxicity induction in ELG1-luciferase HEK293T cells | 330,000 compounds, 1.3% hits | HEK293T ELG1-luciferase reporter, luminescence, 16 h | Potency, µM (doses to about 46 µM), without a hit: at the top dose activity change, positive = activation, usual class: activators | AID 504466; also: % of control where 0% means no effect; nearly all actives have a fitted effect of over 60% in size
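HEK293T cells expressing luciferase-tagged ELG1 were treated with compound or DMSO for 16 hr at 37°C. Luciferase activity was then read after 30 min with ONE-Glo at room temperature; rising signal flags genetic stress.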
FLuc modulator – firefly luciferase modulation, counter-screen for miR-21 project; 360,000 compounds, 6.9% hits; Potency, µM (top dose mostly 57.5 µM), inactives show at the highest dose activity change, negative = inhibition, most hits filed as inhibitors; P08659; purified FLuc, Km substrates, luminescence inhibition;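 also: plate controls were vehicle for no effect and reference inhibitor for full effect; nearly all actives have a fitted effect of over 55% in size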
Target sequence (P08659 whole entry, looked up): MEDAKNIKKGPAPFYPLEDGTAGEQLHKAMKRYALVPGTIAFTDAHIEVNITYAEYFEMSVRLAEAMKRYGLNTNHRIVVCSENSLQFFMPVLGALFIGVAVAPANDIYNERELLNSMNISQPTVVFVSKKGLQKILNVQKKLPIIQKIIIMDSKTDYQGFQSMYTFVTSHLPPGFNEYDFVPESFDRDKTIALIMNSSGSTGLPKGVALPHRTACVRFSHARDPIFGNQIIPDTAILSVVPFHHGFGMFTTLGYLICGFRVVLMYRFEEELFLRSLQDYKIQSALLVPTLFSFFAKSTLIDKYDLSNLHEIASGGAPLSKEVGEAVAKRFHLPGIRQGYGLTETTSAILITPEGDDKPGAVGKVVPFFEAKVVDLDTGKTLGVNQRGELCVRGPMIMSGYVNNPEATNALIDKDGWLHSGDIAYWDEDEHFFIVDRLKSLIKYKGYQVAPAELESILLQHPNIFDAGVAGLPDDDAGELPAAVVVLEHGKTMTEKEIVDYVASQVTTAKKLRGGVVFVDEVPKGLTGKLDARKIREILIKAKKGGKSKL
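Purified P. pyralis luciferase (10nM final) with 10uM D-luciferin and 10uM ATP (Km levels) in 50mM Tris acetate pH 7.5, 10mM Mg acetate, 0.01% Tween-20, 0.05% BSA; qHTS 6-point titration, ~60 µM downward; luminescence read.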
Rab9 prom act – Rab9 promoter activation | AID 485297 | 320,000 compounds, 2.8% hits | Huh7 Rab9 promoter-luciferase reporter, luminescence, 24 h | Potency, µM (titrated, usually from 9.22 µM), for inactives: at the highest dose activation, negative = inhibition, actives largely listed as activators; also: % of control where 0% means no effect; nearly all actives have a fitted effect of over 60% in size
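Cell-based reporter: Huh7 stable for Rab9 promoter-driven luciferase, plated in reduced-serum medium with 10% FBS at 1500 cells/well, compound-treated 24 h at 37 °C, luminescence read after 10 min reagent.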
* hit, by the source's call; ? = inconclusive; . = no result given; [ ] = remark or other dose. Calls follow the shape of the dose curve; as a rule, active = well fitted curve in the direction sought with a large enough effect; inconclusive = small, poorly fitted or top-dose-only effect, or another doubt; inactive = no such curve, though single readings can be large; an effect the other way counts as inactive or inconclusive. Potency is read from the fitted curve at half-maximal effect.

SMILES | KinaseGlo FLuc | SMN2 splice up | NPC1 prom act | ELG1 genotoxic | FLuc modulator | Rab9 prom act
COc1ccccc1Nc1nc2c(s1)CCC2 | 4.1% | -16.3% | 27.5% | 15.8% | 15.1µM* | 26.8%
COCCNC(=O)CSc1nc(-c2cc(OC)c(OC)c(OC)c2)[nH]c1-c1ccc(Cl)cc1 | . | -7.4% | . | . | -12.8% | .
N#CCn1nnc(-c2ccc3c(c2)OCO3)n1 | . | . | 9.1% | ? | ? | 9.7%
CCOc1ccc(Nc2oc(-c3ccc(COc4ccc(C)cc4)o3)nc2C#N)cc1 | . | . | . | . | -8.7% | .
CC(=O)NC(c1ccco1)c1cc(Cl)c2ccc(N3CCCCC3)nc2c1O (configuration not stated) | . | . | 15.7% | . | ? | 3.7%
CC(C)CCNC(=O)C(=O)Nc1c2c(nn1-c1ccc(Cl)cc1)CSC2 | . | . | . | . | -11.3% | .
COc1cc(Cl)c(NS(=O)(=O)c2ccc(-c3coc(C)n3)cc2)c(OC)c1 | . | . | . | . | -1.5% | .
CN(C)c1ccc(C(=O)Nc2cccc(S(=O)(=O)NC3=NCCCCC3)c2)cc1 | . | . | 17.1% | 8.9% | . | 26.0%
Cc1c(NC(=O)c2cccc(NC(=O)c3ccco3)c2)cccc1C(=O)O | 0.3% | 7.6% | -2.6% | -0.3% | 19µM* | 2.7%
OCCNc1nc(Nc2ccc(Br)cc2)nc2ccccc12 | 9.2% | -19.0% | -7.3% | -7.7% | 16.9µM* | 0.4%
CCC(=O)Oc1ccc(-c2cnc3ccccc3n2)cc1 | -13.8% | ? | ? | ? | 0.301µM* | ?
O=C(COC(=O)c1cccnc1Cl)NCc1ccc2c(c1)OCO2 | . | . | -3.9% | 0.0% | 1.6% | 0.6%
COc1ccccc1NC(=O)c1nc(SCc2ccc(F)cc2)ncc1Cl | . | -5.2% | . | . | 4.6% | .
CC(=O)Nc1cc2ccccc2oc1=O | 8.0% | -5.5% | 0.0% | -6.0% | 3.7% | -10.8%
Cc1ccsc1C(=O)OC1CCOC1=O (configuration not stated) | -1.0% | 25.1µM* | -2.0% | -0.3% | 1.6% | -1.1%
CCc1ccc(NC(=O)c2nnn(Cc3cccc(C(F)(F)F)c3)c2N)cc1 | . | ? | . | . | -0.4% | .
COc1cc(/C=N/Nc2nc(Nc3ccccc3)nc(N3CCCCC3)n2)ccc1OCC(=O)O | -0.1% | 15.4% | 12.0% | -2.3% | 0.953µM* | 17.2%
CN(Cc1cc(Cl)cc(Cl)c1O)Cc1c(O)ccc2ccccc12 | -2.1%[7.66 µM] | -3.4%[9.22 µM] | . | . | . | .
CCCCC(=O)OCC(=O)c1[nH]c(C)c(C(C)=O)c1C | -0.4% | 6.0% | -0.5% | -2.9% | 10.7µM* | -3.1%
O=C(CSc1ccc(-c2ccc(-n3cccn3)cc2)nn1)Nc1ccccc1F | . | . | 13.5% | ? | 0.601µM* | 1.8%
CCOC(=O)c1c(-c2ccccc2)oc2ccc(N(C(C)=O)S(=O)(=O)c3ccc(CC)cc3)cc12 | . | -13.9% | . | . | 5.3% | .
CCOC(=O)c1cc(S(=O)(=O)N2CCN(c3ccc(F)cc3)CC2)[nH]n1 | . | . | . | . | -5.5% | .
CCN(CC)CCN1C(=O)c2ccccc2NC1c1ccc(N(C)C)cc1 (configuration not stated) | -1.9% | -2.6% | 3.2% | 1.4% | 23.9µM* | 9.0%
O=C(Nc1ccncc1)c1ccc(Cl)c(Cl)c1 | . | . | 1.2% | 5.3% | -15.8% | -0.3%
Cc1cccc(NC(=O)CSc2cn(CC(=O)N3CCOCC3)c3ccccc23)c1C | . | . | . | . | -1.5% | .
COc1ccccc1OCCn1c(NC(=O)c2ccccc2Cl)nc2ccccc21 | . | -3.9% | . | . | -17.2% | .
COC(=O)c1sc(NC(=O)CSc2nnnn2C)nc1C | . | . | 2.24µM* | 14.6µM* | 16.9µM* | 2µM*
CCCCn1c(/N=C/c2ccc(N(C)C)cc2)nc2ccccc21 | 0.0% | -20.2% | -0.1% | -0.9% | 1.9µM* | -2.1%
c1ccc2sc(SCc3ccc(-c4nnco4)cc3)nc2c1 | -9.2% | 12.6µM* | 1.41µM* | ? | 4.78µM* | 3.16µM*
CCCC(=O)NCCc1c2n(c3ccc(OC)cc13)Cc1ccccc1-2 | 0.6% | -13.1% | . | . | . | .
